GALR2 ag: activates the human galanin receptor 2; O43603; GALR2-expressing cells, agonist activation read-out; activation, % (concentration not given with the values); 140,000 tested, 0.48% active; AID 803; in the data active = activation above about 5%, passing the limit was not always enough;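 also: 0% = vehicle buffer wells and 100% = reference agonist at full effect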
Target sequence (O43603 whole entry, looked up): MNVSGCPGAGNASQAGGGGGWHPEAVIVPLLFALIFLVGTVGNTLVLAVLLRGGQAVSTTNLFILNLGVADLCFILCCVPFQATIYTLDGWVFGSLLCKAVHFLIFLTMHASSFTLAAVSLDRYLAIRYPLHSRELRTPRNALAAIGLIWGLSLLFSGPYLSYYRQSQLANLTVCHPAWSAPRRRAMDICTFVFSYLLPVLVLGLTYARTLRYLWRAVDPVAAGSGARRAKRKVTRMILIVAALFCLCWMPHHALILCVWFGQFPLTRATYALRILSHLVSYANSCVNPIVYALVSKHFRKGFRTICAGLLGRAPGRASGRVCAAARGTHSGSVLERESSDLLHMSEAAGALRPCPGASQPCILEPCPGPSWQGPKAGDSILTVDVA
S1P2 blocker: antagonists of human S1P2 receptor; 97,000 tested, 0.21% active; cell-based S1P2 antagonist assay, inhibition at 5 uM; inhibition, % at 5 µM; in the data active = inhibition above about 45%;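 also: CRE beta-lactamase reporter cells expressing human S1P2 stimulated with S1P; 0% = agonist at EC80 alone and 100% = agonist plus reference antagonist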
GALR2 antag: blocks the human galanin receptor 2 | O43603 | GALR2-expressing cells, antagonist mode | inhibition, % at 4 µM | 140,000 tested, 0.39% active | AID 828; in the data active = inhibition above about 27%;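 also: cells stimulated with galanin 1-16 at roughly its EC80; 0% = agonist challenge control and 100% = basal control without agonist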
S1P2 agonist: S1P2 (human) receptor agonism. S1P2-expressing cell line, agonist reporter read-out. activation, % at 4.5 µM. 97,000 tested, 0.46% active; in the data active = activation above about 16%;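 also: 0% = vehicle low control and 100% = maximal reference agonist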
GALR2 agon conf: GALR2 (human) agonism confirmed | shares compounds with GALR2 ag | GALR2-expressing cells, agonist activation | activation, % at 5.6 µM | 460 tested, 10% active; in the data active = activation above about 8.4%;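 also: 0% = buffer-only vehicle wells and 100% = full reference agonist response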
BLA activ ctr: activates beta-lactamase reporter in GALR2 agonist counterscreen. shares compounds with GALR2 ag. CHO NFAT-bla reporter, beta-lactamase FRET activation. activation, % at 5.6 µM. 460 tested, 10% active. AID 865;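 active = activation above the screen-wide mean activation plus 3 SD, cut at about 8% in these data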;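 also: 0% = DMSO with PBS wells and 100% = thapsigargin positive control wells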
Starred values were filed as active, the others as inactive; . = no result shown. Rows were chosen to be rich in hits. Some 1.2% of all compounds tested hit in one or more screens of this group.

SMILES | GALR2 ag | S1P2 blocker | GALR2 antag | S1P2 agonist | GALR2 agon conf | BLA activ ctr
CCOC(=O)c1ccc(NC(=O)CCc2ccc(CC)o2)cc1 | 8 | 1 | -6 | -2 | -1 | 0
CCN(CC)CC(=O)N1N=C(c2cccs2)CC1c1ccco1 (configuration not stated) | -2 | 4 | 0 | -1 | . | .
O=C(c1ccco1)N1CCN(C(=O)c2cc3c(=O)oc4ccccc4c3s2)CC1 | 30* | -8 | 1 | -5 | -1 | -1
COc1ccccc1C1CC(c2cccs2)=Nc2ccccc2S1 (configuration not stated) | 5 | 2 | 8 | -2 | . | .
CCCCCCc1cc2cc(S(=O)(=O)c3ccc(F)cc3)c(=O)oc2cc1O | 14* | . | -3 | . | 16* | 41*
COc1ccc(Nc2cc(C(=O)NCCCN3CCN(C)CC3)c3ccccc3n2)cc1 | -2 | 12 | 4 | -3 | . | .
Cc1ccc(-c2nn(CC(N)=O)c(=O)c3ccccc23)cc1S(=O)(=O)N(C)C | 34* | -5 | -1 | -6 | 0 | -1
Cc1ccc(C)c(NC(=O)/C(C#N)=C/c2cn(CC(=O)NCc3ccco3)c3ccccc23)c1 | 70* | . | -9 | . | 27* | 27*
CC(C)Cn1c(N)c(C(=O)COC(=O)c2ccc3c(c2)OCCO3)c(=O)n(C)c1=O | 0 | 20 | 7 | -2 | . | .
CC1(C)Cc2c(C#N)c(N3CCCC3)nc(-c3ccco3)c2CO1 | 11 | -36 | -9 | 9 | 2 | 4
COc1ccc(-c2nnc3n2N=C(c2cccc(Br)c2)CS3)cc1OC | 9.7* | . | 9 | . | 1 | 0
O=C(CN1CCN(C(=O)c2c(F)cccc2F)CC1)Nc1ccccc1F | -2 | . | 20 | . | . | .
CC1CCc2cc(F)cc3c(O)c(C(=O)NCc4ccco4)c(=O)n1c23 (configuration not stated) | 9.5* | 17 | 0 | -10 | 0 | -1
COCCNC(=O)CCc1c(C)nc2c(-c3ccc(F)cc3)c(C)nn2c1C | 42* | 4 | -11 | -3 | 0 | -1
Cc1cccc(NC(=O)/C(C#N)=C/c2cn(CC(=O)NCc3ccco3)c3ccccc23)c1C | 29* | . | 6 | . | 11* | 8.2*
Cc1cc(/C=N/NC(=O)Cn2c3ccccc3c(=O)c3ccccc32)c(C)n1-c1ccccc1 | 10 | -9 | -18 | 4 | 1 | 0
Cc1ccc(CNC(=O)c2ccc3nc4[nH]c5ccccc5c4nc3c2)cc1 | 14* | . | 5 | . | 8.7* | 6
CCCCNC(=O)COC(=O)c1cc(C)nc2ccccc12 | -1 | -2 | -7 | -3 | . | .
COc1ccc(C2C(C#N)=C(C)NC3=C2C(=O)c2ccccc23)cc1 (configuration not stated) | -3 | 3 | 17 | -4 | . | .
CCc1cc(C(=O)COc2ccccc2F)c(O)cc1O | -2 | -9 | -3 | -6 | . | .
CCOC(=O)c1sc(NC(=O)Nc2ccccc2Cl)cc1C | 13* | . | 9 | . | 0 | -2
CC1CC(C)CN(CCCNC(=O)c2csc3c2CCCC3)C1 (configuration not stated) | 108* | -7 | -7 | -8 | 0 | -1
O=C(Nc1cccc(NC(=S)NC(=O)c2cccs2)c1)c1ccccc1 | -1 | . | -8 | . | . | .
CCOC(=O)c1c(NC(=O)CSc2nnnn2C)sc(C)c1-c1ccc(C)cc1 | -1 | . | 0 | . | . | .
O=C(Nc1ccncc1)c1ccc2c(c1)C(=O)N(C1CCCCC1)C2=O | 36* | -5 | -4 | -4 | -1 | -3
SMILES | GALR2 ag | S1P2 blocker | GALR2 antag | S1P2 agonist | GALR2 agon conf | BLA activ ctr
COc1ccc(-c2cc(-c3cc(OC)ccc3O)[nH]n2)cc1 | -3 | -15 | 12 | -5 | . | .
C=C(C)CN1CCN(c2c(CCC#N)c(C)c(C#N)c3nc4ccccc4n23)CC1 | 12* | . | 2 | . | 3 | 1
CCc1cccc(NC2c3ccccc3C(=O)N2c2cccnc2)c1 (configuration not stated) | -2 | . | 15 | . | . | .
CCCCn1c(SCC(=O)c2cc(OC)ccc2OC)nc2cc(S(N)(=O)=O)ccc21 | 68* | . | 6 | . | 1 | 0
CCn1c(=O)n(CC)c2cc(S(=O)(=O)Nc3cc(C)cc(C)c3C#N)ccc21 | 3 | -17 | -10 | -12 | . | .
Cc1cc2c(C)cc(=O)oc2c2c1NCCC2 | 13* | -23 | -8 | 15 | 1 | 4
O=C(O)c1c[nH]ccc1=O | 12* | 24 | 5 | -7 | -1 | -3
CC1CCCN(C(=O)CSc2cnc3ccccc3n2)C1 (configuration not stated) | -2 | 5 | -13 | -6 | . | .
O=C(CC1Nc2ccccc2NC1=O)Nc1cc(Cl)cc(Cl)c1 (configuration not stated) | 13* | -1 | -1 | 16 | 12* | 9.9*
O=C(/C=C1\NCC2c3ccccc3CCN2C1=O)c1ccccc1 (configuration not stated) | -2 | 26 | -4 | -6 | . | .
